GLP1R ag – activates the human GLP-1 receptor; P43220; HEK293 GLP-1R CRE-luciferase, luminescence, 4-6 h; cells express a hypersensitive GLP-1R form; Potency, µM (doses to about 45.6 µM), for the others: at the top dose activation, actives largely listed as activators; hit rate 0.007% among 380,000; AID 624172; further: potency means the concentration at half of the fitted maximal effect; % of control where 0% means no effect
GLP1R inv ag – GLP-1 receptor (human) inverse agonism | P43220 | HEK293 GLP-1R CRE-luciferase, luminescence, 24 h; GLP-1R form is constitutively active | Potency, µM (doses to about 38.3 µM), without a hit: at the highest dose activity change, negative = inhibition, usual class: inhibitors | hit rate 1.6% among 410,000; further: potency means the concentration at half of the fitted maximal effect; on the % scale 0 is the no-effect control and ±100 the full control effect; nearly all actives have a fitted effect of over 55% in size
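Seeding at 200 cells/uL, 12 h culture, 24 hr compound treatment, then luciferase reagent and a luminescence read; cells are HEK293 stably expressing a constitutively active GLP-1R plus cAMP-responsive luciferase.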
TRHR enhancer – allosteric enhancers of human TRH receptor; hit rate 0.66% among 360,000; enhancement, % at 2 µM; TRHR cells, fluo-8 calcium fluorescence, EC20 TRH enhancement; P34981; in the data active means enhancement above about 30%; further: 0% is about no effect
Target sequence (P34981 whole entry, looked up): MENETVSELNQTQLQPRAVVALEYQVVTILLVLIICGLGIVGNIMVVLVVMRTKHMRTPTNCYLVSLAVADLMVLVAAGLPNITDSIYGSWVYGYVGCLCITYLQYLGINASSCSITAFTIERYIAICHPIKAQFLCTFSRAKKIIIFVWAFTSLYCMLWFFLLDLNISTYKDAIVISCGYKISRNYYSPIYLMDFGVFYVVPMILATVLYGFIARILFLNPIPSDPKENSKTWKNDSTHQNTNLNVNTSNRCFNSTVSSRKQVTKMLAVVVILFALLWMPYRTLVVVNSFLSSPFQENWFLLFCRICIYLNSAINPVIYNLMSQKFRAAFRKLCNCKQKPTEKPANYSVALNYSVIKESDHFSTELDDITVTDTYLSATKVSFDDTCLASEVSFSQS
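TRHR-expressing cells loaded with fluo-8 calcium dye were read kinetically (ex 480/em 530) during compound addition, then stimulated with an EC20 of TRH (10 nM final). Enhancement of the Gq-mediated intracellular calcium response was scored.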
TRHR agonist – TRH receptor (human) agonism | P34981 | TRHR cells, calcium flux fluo-8, FDSS agonist mode | activation, % at 2 µM | hit rate 0.18% among 360,000 | AID 493084; in the data active means activation above about 30%; further: 0% is about no effect
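TRHR-expressing cells loaded with fluo-8 calcium dye; 23 nL library compound pin-transferred, kinetic FDSS fluorescence (Ex 480/Em 530) recorded about 180 s for agonist-induced calcium release, before a 10 nM TRH EC20 addition for potentiator mode.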
PTHR1 ag – agonists of human PTHR1 parathyroid hormone receptor; hit rate 0.075% among 410,000; Potency, µM (doses to about 115 µM), for the others: top-dose activation, actives largely listed as activators; AID 743266; HEK293 GP2 PTHR1 cells, GloSensor cAMP luminescence, 1 h; Q03431; further: potency means the concentration at half of the fitted maximal effect; nearly all actives have a fitted effect of over 55% in size
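HEK-293-derived GP2 cells expressing PTHR1 and a GloSensor cAMP reporter, 3,000/well, plated overnight, given luciferin plus IBMX (each 0.5 mM as added) for 1 h at 37 °C, then compound for 1 h at 37 °C. Luminescence was read after 15 min at room temperature.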
HEK293 tox – cytotoxicity counter-screen for GLP-1 receptor inverse agonists | HEK293 cAMP-luciferase reporter cells, luminescence, 24 h | Potency, µM (highest dose often 38.3 µM), inactives show top-dose activity change, negative = inhibition, usual class: inhibitors | hit rate 0.13% among 410,000 | AID 624418;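 further: loss of luciferase light is scored as toxicity; potency means the concentration at half of the fitted maximal effect; on the % scale 0 is the no-effect control and ±100 the full control effect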
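To flag toxic compounds, the library was rerun on cells for 24 hr at 37 deg C and 5% CO2. Viability-linked luminescence was captured 12 min after adding luciferase detection reagent.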
* marks the source's active call; other numbers are inactive results; [ ] = dose if it differs, or a comment. In the library only some 2.4% were active in any assay of this set; here they are far more common. Unless noted, the call rests on the fitted dose curve; in most records, active means well fitted curve in the direction sought with a large enough effect; inconclusive means small, poorly fitted or top-dose-only effect, or another doubt; inactive means no such curve, though single readings can be large; an effect the other way counts as inactive or inconclusive.

CCOC(=O)c1cc(-c2ccccc2)n(-c2cccc(C(=O)Nc3cccc(SC)c3)c2)c1C was read as GLP1R inv ag 3.55µM*, TRHR enhancer -1.2, TRHR agonist 0.6, PTHR1 ag -36.9% and HEK293 tox -5.6%.
`CC(Oc1ccccc1)C(=O)NNC(=O)c1ccccn1` (stereo not given) gave GLP1R ag -18.1%, GLP1R inv ag inconclusive, TRHR enhancer 6.8, TRHR agonist 0.2, PTHR1 ag 8.7% and HEK293 tox inconclusive.
Screening COCCN(CC(=O)Nc1cccc(C)c1C)C(=O)Cn1cnc2ccccc2c1=O returned GLP1R ag -10.7%, GLP1R inv ag 1.7%, TRHR enhancer 1.1, TRHR agonist 0.0, PTHR1 ag inactive and HEK293 tox -0.1%.
`COc1cc(C)c(Cl)c(C)c1S(=O)(=O)NC1CC(C)(C)NC(C)(C)C1` gave GLP1R ag -2.3%, GLP1R inv ag 5.62µM*, TRHR enhancer 39.0*, TRHR agonist 1.4, PTHR1 ag -20.6% and HEK293 tox 2.2%.
CCOC(=O)c1ccccc1NS(=O)(=O)c1c(-c2ccc(C)cc2)csc1C(=O)OC was read as GLP1R inv ag inconclusive, TRHR enhancer 17.1, TRHR agonist 0.8, PTHR1 ag -32.3% and HEK293 tox 17.3%.
Screening C/C(=N\NC(=S)Nc1ccccc1C)c1ccc(O)cc1 returned GLP1R ag 5.1%, GLP1R inv ag 10µM*, TRHR enhancer 1.4, TRHR agonist 0.3, PTHR1 ag -3.1% and HEK293 tox inconclusive.
`NC(N)=N/N=C/c1cccc(Cl)c1Cl` gave GLP1R ag 0.4%, GLP1R inv ag 10µM*, TRHR enhancer 3.9, TRHR agonist 0.4, PTHR1 ag -8.1% and HEK293 tox inconclusive.
Screening Cc1ccc(C(C(=O)NC2CCCC2)N(C(=O)Cc2cccs2)c2ccc3c(c2)OCCO3)cc1 (stereo not given) returned GLP1R ag -1.1%, GLP1R inv ag 10µM*, TRHR enhancer -5.1, TRHR agonist 1.3, PTHR1 ag inactive and HEK293 tox -27.1%.
CCOC(=O)c1ccc(N2C(=O)c3n[nH]c(-c4ccco4)c3C2c2ccc(OCC)cc2)cc1 (stereo not given) was read as GLP1R inv ag 11.2µM*, TRHR enhancer 14.1, TRHR agonist 3.7, PTHR1 ag -36.5% and HEK293 tox -28.9%.
Screening CN(CC(=O)NC(=O)NCc1ccccc1)CC(=O)Nc1ccc(Cl)c(C(F)(F)F)c1 returned GLP1R ag 7.9%, GLP1R inv ag 7.94µM*, TRHR enhancer 6.6, TRHR agonist -0.2, PTHR1 ag -48.5% and HEK293 tox -24.7%.
Screening Cc1cc(OCc2cc(C(=O)N(C)Cc3ccccn3)no2)cc(C)c1Cl returned GLP1R ag -0.5%, GLP1R inv ag 2µM*, TRHR enhancer 12.1, TRHR agonist -0.7, PTHR1 ag -33.7% and HEK293 tox 1.8%.
Screening CC(=O)c1cccc(S(=O)(=O)N2CCC(C(=O)O)CC2)c1 returned GLP1R ag 7.8%, GLP1R inv ag 8.1%, TRHR enhancer 16.7, TRHR agonist 0.4, PTHR1 ag inactive and HEK293 tox -13.1%.
Screening Oc1ccccc1N=N/C(=N/Nc1ccccc1O)c1ccccc1 returned GLP1R ag 0.4%, GLP1R inv ag -2.0%, TRHR enhancer 4.5, TRHR agonist -0.2, PTHR1 ag inactive and HEK293 tox -16.4%.
`COc1cc(C(=O)NNC(=O)/C=C/c2ccccc2)cc(OC)c1OC` gave GLP1R ag 10.2%, GLP1R inv ag 22.1%, PTHR1 ag -7.3% and HEK293 tox -6.2%.
`CC1=CC(C)(C)Nc2ccc(Cc3ccc4c(c3)C(C)=CC(C)(C)N4)cc21` gave GLP1R ag -0.6%, GLP1R inv ag 2.82µM*, TRHR enhancer 38.4*, TRHR agonist -0.2, PTHR1 ag -34.0% and HEK293 tox -15.4%.
Screening O=C(Nc1ccccc1C(F)(F)F)c1ccc(CN2CCC(Cc3ccccc3)CC2)cc1 returned GLP1R ag -1.9%, GLP1R inv ag 8.91µM*, TRHR enhancer 8.4, TRHR agonist 0.4, PTHR1 ag -10.2%[57.5 µM] and HEK293 tox inconclusive.
`O=[N+]([O-])c1ccccc1S(=O)(=O)N1CCN(C2CCN(Cc3ccccc3)CC2)CC1` gave GLP1R ag 2.8%, GLP1R inv ag inconclusive, TRHR enhancer 31.1*, TRHR agonist 1.4, PTHR1 ag -3.5% and HEK293 tox -13.6%.
COc1ccccc1C(CNC(=O)CN(C)S(=O)(=O)c1ccc(C)cc1)N1CCCC1 (stereo not given) was read as GLP1R ag 5.2%, GLP1R inv ag -19.6%, TRHR enhancer -15.1, TRHR agonist -0.3, PTHR1 ag -16.1% and HEK293 tox 6.3%.
`Cc1ccc2nc(N(CCCN(C)C)C(=O)CCc3ccccc3)sc2c1` gave GLP1R ag 9.0%, GLP1R inv ag inconclusive, TRHR enhancer 4.5, TRHR agonist 1.2, PTHR1 ag inactive and HEK293 tox inconclusive.
CCOC(=O)c1sc(=S)n(Cc2ccccc2)c1C was read as GLP1R ag 16.3%, GLP1R inv ag 8.91µM*, TRHR enhancer -8.1, TRHR agonist -0.2, PTHR1 ag inactive and HEK293 tox -13.6%.
For CC1(C)SC(=S)N(NC(=O)Nc2cccc3ccccc23)C1N(O)C(=O)Nc1ccccc1 (stereo not given) the results were GLP1R ag -12.0%, GLP1R inv ag 11.2µM*, TRHR enhancer -5.2, TRHR agonist 0.3, PTHR1 ag inactive and HEK293 tox -22.1%.
For CCc1nnc(NC(=O)c2cccc(S(=O)(=O)N3CCCC3)c2)s1 the results were GLP1R ag 3.7%, GLP1R inv ag 17.3%, TRHR enhancer 3.8, TRHR agonist 1.5, PTHR1 ag inactive and HEK293 tox -2.3%.
`CCC(C)NC(=O)CC(NS(=O)(=O)c1ccc(C)cc1)c1ccc(OC)cc1` (stereo not given) gave GLP1R ag -9.3%, GLP1R inv ag 21.1%, TRHR enhancer -2.5, TRHR agonist -0.7, PTHR1 ag inactive and HEK293 tox -4.0%.
For Cc1cccc(-n2ncc3c(N4CCOCC4)ncnc32)c1 the results were GLP1R ag -9.0%, GLP1R inv ag 3.16µM*, TRHR enhancer 5.8, TRHR agonist -0.8, PTHR1 ag -47.2% and HEK293 tox -3.5%.
Screening COc1ccc(N2C(=O)Cc3c2nc(N)c(C#N)c3N)cc1 returned GLP1R ag 7.4%, GLP1R inv ag 84.0%, TRHR enhancer -0.1, TRHR agonist 0.3, PTHR1 ag inactive and HEK293 tox -2.4%.
Screening O=C1Nc2cc(C(=O)NCCCN3CCCC3)ccc2S/C1=C\c1ccccc1 returned GLP1R ag 19.4%, GLP1R inv ag 10µM*, TRHR enhancer -1.8, TRHR agonist 2.1, PTHR1 ag inactive and HEK293 tox -5.0%.
`CCc1ccc(C2C(C(=O)Nc3ccccc3)=C(C)Nc3nc(SCC(=O)c4ccc(C)cc4)nn32)cc1` (stereo not given) gave GLP1R inv ag -6.3%, TRHR enhancer 1.2, TRHR agonist 0.3, PTHR1 ag inactive and HEK293 tox -19.7%.

Screening data as filed in PubChem.
